Laboratory results published in PubChem BioAssay AID422 (Emory University Molecular Libraries Screening Center, 2006).
About 310 (0.19%) of roughly 160,000 compounds were called active. The entries come from a sample that favours actives as a whole. Values without a mark were called inactive. No stated cut-off is given here; in the data, active means inhibition above about 30%; inactive means the rest.

Biological target: 14-3-3 protein gamma (Homo sapiens) (UniProt P61981)
Assay: 14-3-3 gamma/Raf peptide interaction modulators – biochemical, fluorescence polarization, primary screen (AID 422);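 further: 0% = protein plus tracer without compound and 100% = blank with tracer alone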
Conditions: FP, 14-3-3gamma / TMR-pS259-Raf peptide binding; at 40 µM; hits give high values

Chain of 14-3-3 protein gamma (Homo sapiens) (P61981 whole entry, looked up): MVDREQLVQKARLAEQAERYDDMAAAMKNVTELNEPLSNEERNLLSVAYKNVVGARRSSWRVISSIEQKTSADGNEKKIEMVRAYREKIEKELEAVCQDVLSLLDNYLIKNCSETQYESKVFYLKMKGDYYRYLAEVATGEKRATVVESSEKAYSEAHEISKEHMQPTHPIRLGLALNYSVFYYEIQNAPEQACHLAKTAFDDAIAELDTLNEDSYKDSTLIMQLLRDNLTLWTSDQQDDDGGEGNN

Row | SMILES | inhibition
1 | CCN(CC)c1ccc2cc(C(N)=O)c(=Nc3ccc(C(N)=O)cc3)oc2c1 | 3.05%
2 | CSc1nnc2c(n1)OC(c1ccc3c(c1)OCO3)Nc1ccccc1-2 (configuration not stated) | 6.07%
3 | Cc1cc(N2CC(C)CC(C)C2)nc2ccc([N+](=O)[O-])cc12 (configuration not stated) | -9.05%
4 | CC(C)CCNC(=O)c1ccc2c(c1)N(Cc1ccccc1)C(=O)CS2 | 3.32%
5 | COc1cc2ccccc2cc1C(=O)Nc1nc(-c2c(OC)ccc3ccccc23)cs1 | -0.5%
6 | O=C1NC2=C(C(=O)c3ccccc32)C(c2ccccc2)S1 (configuration not stated) | 3.21%
7 | CSc1ccc(-c2nc3ccc(Cl)cn3c2Nc2ccc3c(c2)OCO3)cc1 | -19%
8 | CN(CCC#N)C(=O)CN1C(=O)COc2ccc(C(C)(C)C)cc21 | 2.44%
9 | CN1C(=O)c2ccccc2C(C(=O)N2CCC(Cc3ccccc3)CC2)C1c1c[nH]c2ccccc12 (configuration not stated) | 6.73%
10 | COc1cc([N+](=O)[O-])ccc1NC(=O)C1CC(=O)NC(=Nc2ccc(C)cc2)S1 (configuration not stated) | 1.95%
11 | CCCCCc1ccc(S(=O)(=O)Nc2cnc3ccccc3c2)cc1 | 0.52%
12 | CC(C)(C)c1ccc(-c2nc(Cc3ccc(Cl)cc3)no2)cc1 | -5.54%
13 | CCN(CC)c1ccc2cc(C(=O)NC(C)=O)c(=Nc3ccccc3OC)oc2c1 | 133% (active)
14 | Cc1cccc2cc(C#N)c(N3CCCC3)nc12 | -5.89%
15 | CC(C)CN(CC(C)C)S(=O)(=O)c1ccc(Br)cc1 | -5.87%
16 | O=C(NCCc1ccccc1)C1Cc2ccccc2CN1S(=O)(=O)c1cccs1 (configuration not stated) | -6.94%
17 | COc1ncnc2c1N=C1CC(C)(C)CC(N)=C1S2 | 56.3% (active)
18 | CN1CCc2c(n(-c3ccccc3)c3ccccc23)C1=O | -14.8%
19 | Cc1c(Cl)cccc1NC(=O)c1cc(S(=O)(=O)N2CCC(C)CC2)ccc1F | -5.5%
20 | COc1cc(C2Nc3ccccc3NC3=C2C(=O)CC(c2ccccc2Cl)C3)cc(Cl)c1O (configuration not stated) | -12.8%
21 | NC(=O)C1CCN(C(=O)c2ccc3nc4ccccc4c(=O)n3c2)CC1 | 12.3%
22 | CC1=C(C(=O)OCCc2ccccc2)C(c2cccc([N+](=O)[O-])c2)NC(=O)N1 (configuration not stated) | -4.75%
23 | O=[N+]([O-])c1ccc(N2CCN(S(=O)(=O)c3ccc4ccccc4c3)CC2)cc1NCc1ccco1 | -5.05%
24 | O=C(C1CCC(Cn2c(=O)[nH]c3ccccc3c2=O)CC1)N1CCN(Cc2ccccc2)CC1 (configuration not stated) | -3.1%
25 | CCCCc1nc(N)c(C#N)c(-c2ccccc2Cl)c1CCC | -5.82%
26 | CN(C(N)=O)C1CCS(=O)(=O)C1 (configuration not stated) | 2.31%
27 | O=C(Nc1nc2ccccc2n1CCOc1ccccc1)c1cccs1 | 8.38%
